According to PubChem BioAssay AID1159580 (chemical genetic matrix, 2015):
Values joined by “and” are separate entries in the source; they are usually repeats but may differ in a detail not shown here. Equal values may be shown once. Out of some 5,500 compounds screened, about 2,000 (36%) were called active. About 18% were inconclusive and are not listed. Rule as the data show it: active = normalized growth mostly below about 0.91 (no sharp cut-off); inconclusive = no clear call, values can overlap the other calls; inactive = mostly above about 0.92. The list shows a part of the results.

Test: chemical genetic growth profiling, strain panel (AID 1159580);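 also: tested at 20 µM; growth read once vehicle control cultures reached saturation at 30 °C; 1 = growth at the plate median or of vehicle wells; lower values mean less growth of the strain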
Conditions: growth OD

Measured: normalized growth

CNC1(C)C2CCC(C2)C1(C)C (stereo unspecified)
active: S. cerevisiae deletion strains, locus YOR231W, strain MKK1, hits give low values 0.824
inactive: S. cerevisiae deletion strains, locus YJR075W, strain HOC1, hits give low values 1 and 1.01 | S. cerevisiae deletion strains, locus YKL009W, strain mrt4, hits give low values 1.03 | S. cerevisiae deletion strains, locus YKL068W, hits give low values 0.989 | S. cerevisiae deletion strains, locus YKL085W, strain MDH1 (second series), hits give low values 1.02 | S. cerevisiae deletion strains, locus YKL085W, strain MDH1, hits give low values 1.02 | S. cerevisiae deletion strains, locus YKL160W, strain elf1, hits give low values 0.97 | S. cerevisiae deletion strains, locus YKL190W, strain CNB1, hits give low values 0.977 | S. cerevisiae deletion strains, locus YKR001C, strain vps1, hits give low values 0.997 | S. cerevisiae deletion strains, locus YKR026C, strain gcn3, hits give low values 1 | S. cerevisiae deletion strains, locus YKR091W, strain srl3, hits give low values 1 | S. cerevisiae deletion strains, locus YLL001W, strain dnm1, hits give low values 0.948 | S. cerevisiae deletion strains, locus YLL026W, hits give low values 0.996 | S. cerevisiae deletion strains, locus YLL041C, strain sdh2, hits give low values 0.988 | S. cerevisiae deletion strains, locus YLR027C, strain aat2, hits give low values 0.996 | S. cerevisiae deletion strains, locus YLR039C, strain RIC1, hits give low values 0.959 | S. cerevisiae deletion strains, locus YLR058C, strain SHM2, hits give low values 0.979 | S. cerevisiae deletion strains, locus YLR102C, strain apc9, hits give low values 0.981 | S. cerevisiae deletion strains, locus YLR113W, strain HOG1, hits give low values 0.934 | S. cerevisiae deletion strains, locus YLR221C, strain rsa3, hits give low values 0.976 | S. cerevisiae deletion strains, locus YLR258W, strain gsy2, hits give low values 1.02 | S. cerevisiae deletion strains, locus YLR262C, strain YPT6 (second series), hits give low values 1 | S. cerevisiae deletion strains, locus YLR262C, strain YPT6, hits give low values 0.934 | S. cerevisiae deletion strains, locus YLR268W, strain sec22, hits give low values 0.965 | S. cerevisiae deletion strains, locus YLR320W, strain mms22, hits give low values 0.982 | S. cerevisiae deletion strains, locus YLR330W, strain CHS5, hits give low values 0.987 | S. cerevisiae deletion strains, locus YLR342W, strain FKS1 (second series), hits give low values 1.08 | S. cerevisiae deletion strains, locus YLR342W, strain FKS1, hits give low values 0.99 | S. cerevisiae deletion strains, locus YLR357W, strain rsc2, hits give low values 0.987 | S. cerevisiae deletion strains, locus YLR370C, strain arc18, hits give low values 0.989 | S. cerevisiae deletion strains, locus YLR371W, strain rom2, hits give low values 1.01 | S. cerevisiae deletion strains, locus YLR384C, strain iki3, hits give low values 1 | S. cerevisiae deletion strains, locus YLR418C, strain cdc73, hits give low values 0.909 | S. cerevisiae deletion strains, locus YML016C, strain PPZ1, hits give low values 0.993 | S. cerevisiae deletion strains, locus YML032C, strain rad52, hits give low values 1.03 | S. cerevisiae deletion strains, locus YML120C, strain ndi1, hits give low values 0.979 | S. cerevisiae deletion strains, locus YML124C, strain tub3, hits give low values 0.995 | S. cerevisiae deletion strains, locus YMR058W, strain fet3, hits give low values 0.995 | S. cerevisiae deletion strains, locus YMR078C, strain ctf18, hits give low values 0.999 | S. cerevisiae deletion strains, locus YMR125W, strain sto1, hits give low values 0.987 | S. cerevisiae deletion strains, locus YMR129W, hits give low values 0.998 | S. cerevisiae deletion strains, locus YMR205C, strain PFK2, hits give low values 0.983 | S. cerevisiae deletion strains, locus YMR223W, strain ubp8, hits give low values 1.04 | S. cerevisiae deletion strains, locus YMR231W, strain pep5, hits give low values 0.998 | S. cerevisiae deletion strains, locus YMR263W, strain SAP30, hits give low values 0.966 and 1 | S. cerevisiae deletion strains, locus YMR307W, strain GAS1, hits give low values 1.06 | S. cerevisiae deletion strains, locus YNL067W, strain RPL9B, hits give low values 0.976 | S. cerevisiae deletion strains, locus YNL071W, strain lat1, hits give low values 0.993 | S. cerevisiae deletion strains, locus YNL128W, strain TEP1, hits give low values 0.946 and 1.02 | S. cerevisiae deletion strains, locus YNL153C, strain GIM3, hits give low values 0.962 | S. cerevisiae deletion strains, locus YNL175C, strain NOP13, hits give low values 0.998 | S. cerevisiae deletion strains, locus YNL183C, strain NPR1, hits give low values 0.971 | S. cerevisiae deletion strains, locus YNL197C, strain WHI3, hits give low values 1.02 | S. cerevisiae deletion strains, locus YNL209W, strain ssb2, hits give low values 0.992 | S. cerevisiae deletion strains, locus YNL224C, strain SQS1, hits give low values 1.01 | S. cerevisiae deletion strains, locus YNL233W, strain BNI4, hits give low values 0.98 | S. cerevisiae deletion strains, locus YNL248C, strain rpa49, hits give low values 0.982 | S. cerevisiae deletion strains, locus YNL250W, strain rad50, hits give low values 0.995 | S. cerevisiae deletion strains, locus YNL271C, strain bni1, hits give low values 0.996 | S. cerevisiae deletion strains, locus YNL298W, strain CLA4, hits give low values 0.99 | S. cerevisiae deletion strains, locus YNL307C, strain MCK1, hits give low values 0.999 | S. cerevisiae deletion strains, locus YNL322C, strain KRE1 (second series), hits give low values 1 | S. cerevisiae deletion strains, locus YNL322C, strain KRE1, hits give low values 0.978 | S. cerevisiae deletion strains, locus YNR049C, strain mso1, hits give low values 0.996 | S. cerevisiae deletion strains, locus YNR052C, strain pop2, hits give low values 0.992 | S. cerevisiae deletion strains, locus YOL006C, strain TOP1, hits give low values 0.951 | S. cerevisiae deletion strains, locus YOL012C, strain htz1 0.652 | S. cerevisiae deletion strains, locus YOL147C, strain pex11, hits give low values 0.996 | S. cerevisiae deletion strains, locus YOR001W, strain rrp6, hits give low values 0.964 | S. cerevisiae deletion strains, locus YOR061W, strain CKA2, hits give low values 0.958 | S. cerevisiae deletion strains, locus YOR069W, strain VPS5, hits give low values 0.993 | S. cerevisiae deletion strains, locus YOR070C, strain gyp1, hits give low values 0.997 | S. cerevisiae deletion strains, locus YOR080W, strain dia2, hits give low values 0.999 | S. cerevisiae deletion strains, locus YOR083W, strain WHI5 (second series), hits give low values 1.01 | S. cerevisiae deletion strains, locus YOR083W, strain WHI5, hits give low values 0.978 | S. cerevisiae deletion strains, locus YOR106W, strain vam3, hits give low values 0.987 | S. cerevisiae deletion strains, locus YOR136W, strain idh2, hits give low values 1.01 | S. cerevisiae deletion strains, locus YOR144C, strain elg1, hits give low values 0.99 | S. cerevisiae deletion strains, locus YOR184W, strain ser1, hits give low values 1.05 | S. cerevisiae deletion strains, locus YOR265W, strain rbl2, hits give low values 0.989 | S. cerevisiae deletion strains, locus YOR270C, strain vph1, hits give low values 0.991 | S. cerevisiae deletion strains, locus YOR290C, strain snf2, hits give low values 0.958 | S. cerevisiae deletion strains, locus YOR316C, strain cot1, hits give low values 0.985 | S. cerevisiae deletion strains, locus YPL051W, strain arl3, hits give low values 0.999 | S. cerevisiae deletion strains, locus YPL055C, strain LGE1, hits give low values 0.935 | S. cerevisiae deletion strains, locus YPL078C, strain atp4, hits give low values 0.983 | S. cerevisiae deletion strains, locus YPL106C, strain sse1, hits give low values 0.979 | S. cerevisiae deletion strains, locus YPL240C, strain hsp82, hits give low values 0.989 | S. cerevisiae deletion strains, locus YPL241C, strain CIN2, hits give low values 1 | S. cerevisiae deletion strains, locus YPL256C, strain CLN2, hits give low values 0.946 | S. cerevisiae deletion strains, locus YPR119W, strain clb2, hits give low values 0.993 | S. cerevisiae deletion strains, locus YPR141C, strain kar3, hits give low values 0.968 | S. cerevisiae deletion strains, locus YPR163C, strain tif3, hits give low values 0.991 | S. cerevisiae deletion strains, locus YPR167C, strain met16, hits give low values 0.983 | S. cerevisiae deletion strains, strain wtn01, hits give low values 0.974 | S. cerevisiae strains, strain wild type, hits give low values 0.991
